“And” between values parts separate entries of the source, which are not always exact repeats. Identical values can stand only once. Inconclusive results are not listed. Where a call stands in place of a potency, no number is given. The source made the active and inactive calls. Calls come from the whole dose curve; as a rule, active = well fitted activation curve with a large enough effect in the repeat runs; inconclusive = weak or mixed curves; inactive = no such curve, though single readings can be large or run the other way.
Potency is the fitted concentration of half-maximal effect.

In this assay the target is Nuclear receptor subfamily 1 group I member 3 (Homo sapiens) (UniProt Q14994). Briefly: qHTS assay to identify small molecule agonists of the constitutive androstane receptor (CAR) signaling pathway (AID 1224839). Note: nearly all actives have a fitted effect of over 15% in size. Particulars: HepG2 hCAR CYP2B6-luciferase, agonist mode, 24 h; series mostly up to 92.4 µM. The method in brief: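 A 15-concentration quantitative screen uses HepG2 cells co-transfected stably with human CAR and CYP2B6-2.2kb reporter. Treatment lasts 24 h with 0.75 uM PK11195 final present; ONE-Glo luminescence is the signal.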
Nuclear receptor subfamily 1 group I member 3 (Homo sapiens), sequence (Q14994 whole entry, looked up): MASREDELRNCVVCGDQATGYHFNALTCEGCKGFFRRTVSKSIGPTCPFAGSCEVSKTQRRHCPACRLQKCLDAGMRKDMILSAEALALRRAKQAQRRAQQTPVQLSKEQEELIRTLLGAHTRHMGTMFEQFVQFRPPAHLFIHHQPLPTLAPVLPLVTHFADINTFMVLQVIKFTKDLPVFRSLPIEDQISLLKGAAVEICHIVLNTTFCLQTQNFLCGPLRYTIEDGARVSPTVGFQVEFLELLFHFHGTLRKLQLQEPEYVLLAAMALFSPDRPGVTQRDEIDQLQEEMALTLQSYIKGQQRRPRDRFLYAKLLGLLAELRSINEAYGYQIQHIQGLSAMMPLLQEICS
A general note: In qHTS, concentration-response curves come from the screen itself.
In the case of `OC[C@H]1O[C@@H]2O[C@H]3[C@H](O)[C@@H](O)[C@@H](O[C@H]4[C@H](O)[C@@H](O)[C@@H](O[C@H]5[C@H](O)[C@@H](O)[C@@H](O[C@H]6[C@H](O)[C@@H](O)[C@@H](O[C@H]7[C@H](O)[C@@H](O)[C@@H](O[C@H]8[C@H](O)[C@@H](O)[C@@H](O[C@H]1[C@H](O)[C@H]2O)O[C@@H]8CO)O[C@@H]7CO)O[C@@H]6CO)O[C@@H]5CO)O[C@@H]4CO)O[C@@H]3CO`, the Potency result is “inactive”.
Turning to `CCCCC(CC)COCC1CO1` (stereo not given), the Potency result was “inactive”.
For `Cc1cccc(C(=O)O)c1`, the Potency entry was “inactive”.
Take `O=[N+]([O-])c1ccc2c(c1)Cc1ccccc1-2`: the Potency is 54.4 µM (active).
With `CCCCC/C=C/C=C/C=O`, the Potency entry is “inactive”.
Consider `O=c1oc(=O)c2cc3c(=O)oc(=O)c3cc12`, for which the Potency entry was “inactive”.
With `Cc1c(OCC(F)(F)F)ccnc1CS(=O)c1nc2ccccc2[nH]1` (stereo not given) the figure was 30.6 µM (active) and 11.9 µM (active); with `CCC(C)c1ccccc1O` (stereo not given), “inactive”.
Then `Nc1ncn([C@@H]2O[C@H](CO)[C@@H](O)[C@H]2O)c(=O)n1`, with “inactive”; and `CC(C)OC(=O)C(C)(C)Oc1ccc(C(=O)c2ccc(Cl)cc2)cc1`, with 54.5 µM (active) and 26.6 µM (active).
Consider `Cc1ccc2c(n1)Oc1ccc(C(C)C(=O)OCC(=O)N(C)C)cc1C2` (stereo not given), for which the Potency was 11.9 µM (active).
`Brc1cc(Oc2cc(Br)c(Br)c(Br)c2Br)c(Br)c(Br)c1Br`: the Potency result is “inactive”.
On to `CCCCOCCOCCOCCO`, for which the Potency entry is “inactive”.
On to `CCCCC(CC)COP(=O)(OCC(CC)CCCC)OCC(CC)CCCC` (stereo not given), for which the Potency entry is “inactive”.
Then `CCOC(=O)C(C#N)=C(c1ccccc1)c1ccccc1`, with 3.86 µM (active) and 3.76 µM (active).

The values above are taken from PubChem BioAssay (Tox21).
